The values below come from PubChem BioAssay AID651919 (Sanford-Burnham Center for Chemical Genomics, 2012).

Several values for one entry are separate records, joined by “and”; a condition that tells them apart may be missing. Identical values can stand only once.

Chain of C-X-C chemokine receptor type 6 (Homo sapiens) (O00574 whole entry, looked up): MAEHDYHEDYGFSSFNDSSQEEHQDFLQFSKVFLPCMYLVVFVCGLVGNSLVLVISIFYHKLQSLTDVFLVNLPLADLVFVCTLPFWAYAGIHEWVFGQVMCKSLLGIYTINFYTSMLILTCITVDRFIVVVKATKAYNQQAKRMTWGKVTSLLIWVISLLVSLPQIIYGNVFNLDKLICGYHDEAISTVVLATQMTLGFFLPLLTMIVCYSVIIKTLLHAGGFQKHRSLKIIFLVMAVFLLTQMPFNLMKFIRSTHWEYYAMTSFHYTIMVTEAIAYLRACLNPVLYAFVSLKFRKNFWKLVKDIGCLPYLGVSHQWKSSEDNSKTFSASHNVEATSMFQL

This test has as its target C-X-C chemokine receptor type 6 (Homo sapiens) (UniProt O00574). Nature of the test: antagonism of CXCR6 versus CXCR5 signaling – cell-based, CHO-K1 PathHunter beta-arrestin, luminescence, set 4, selectivity assay for CXCR6 antagonist project, profiling panel (AID 651919). The conditions noted are these: run 2, at 79 µM (top of the series).
Regarding `O=C(CN1C2CCCC1CC(NC(=O)c1ccccc1)C2)Nc1ccccc1` (centres undefined), the inhibition came out at 7.76%.
To `COc1ccc(C(=O)NC2CC3CCCC(C2)N3CC(=O)Nc2ccc(C)cc2)cc1OC` (centres undefined) belongs 4.86%; to `O=C(CN1C2CCCC1CC(NC(=O)c1ccc3c(c1)OCO3)C2)Nc1ccc(Cl)cc1` (centres undefined), -3.16%; to `COc1cccc(C(=O)NC2CC3CCCC(C2)N3CC(=O)Nc2ccc(Cl)cc2)c1` (centres undefined), -8.76%.
For the compound `COc1cc(C(=O)NC2CC3CCCC(C2)N3CC(=O)Nc2ccc(F)cc2)cc(OC)c1OC` (centres undefined), the inhibition came to 81.3%.
The result for `COc1cc(OC)cc(C(=O)NC2CC3CCCC(C2)N3CC(=O)Nc2ccccc2)c1` (centres undefined) reads 3.13%.
In the case of `COc1cc(OC)cc(C(=O)NC2CC3CCCC(C2)N3CC(=O)Nc2ccc(F)cc2)c1` (centres undefined), the inhibition is -4.2%.
Regarding `COc1cc(OC)cc(C(=O)NC2CC3CCCC(C2)N3CC(=O)Nc2ccc(Cl)cc2)c1` (centres undefined), the inhibition was -8.8%.
On to `COc1cccc(C(=O)NC2CC3CCCC(C2)N3CC(=O)Nc2ccccc2)c1` (centres undefined), for which the inhibition was 8.64%.
`COc1ccc(C(=O)NC2CC3CCCC(C2)N3CC(=O)Nc2ccccc2)cc1` (centres undefined): the inhibition was 8.56%.
The result for `Cc1ccc(NC(=O)CN2C3CCCC2CC(NC(=O)c2ccc4c(c2)OCO4)C3)cc1` (centres undefined) reads 5.62%.
Consider `COc1cc(C(=O)NC2CC3CCCC(C2)N3CC(=O)Nc2ccc(Cl)cc2)cc(OC)c1OC` (centres undefined), for which the inhibition was 90.4%.
The result for `COc1ccc(C(=O)NC2CC3CCCC(C2)N3CC(=O)Nc2ccc(F)cc2)cc1OC` (centres undefined) reads 29.3%; that for `COc1ccc(C(=O)NC2CC3CCCC(C2)N3CC(=O)Nc2ccc(Cl)cc2)cc1OC` (centres undefined), 14.6%; that for `COc1ccc(NC(=O)CN2C3CCCC2CC(NC(=O)c2cc(OC)c(OC)c(OC)c2)C3)cc1` (centres undefined), 61.4%.
To `COc1ccc(NC(=O)CN2C3CCCC2CC(NC(=O)c2cccc(OC)c2)C3)cc1` (centres undefined) belongs -0.0157%.
With `COc1cc(C(=O)NC2CC3CCCC(C2)N3CC(=O)Nc2ccccc2)cc(OC)c1OC` (centres undefined), the inhibition is 94% and 90.4%.
The result for `COc1ccc(NC(=O)CN2C3CCCC2CC(NC(=O)c2ccc(OC)c(OC)c2)C3)cc1` (centres undefined) reads -3.76%; that for `COc1ccc(C(=O)NC2CC3CCCC(C2)N3CC(=O)Nc2ccc(Cl)cc2)cc1` (centres undefined), -10.3%; that for `COc1cccc(C(=O)NC2CC3CCCC(C2)N3CC(=O)Nc2ccc(F)cc2)c1` (centres undefined), 2.48%.
The result for `COc1ccc(C(=O)NC2CC3CCCC(C2)N3CC(=O)Nc2ccc(F)cc2)cc1` (centres undefined) reads -0.539%; that for `COc1cc(OC)cc(C(=O)NC2CC3CCCC(C2)N3CC(=O)Nc2ccc(C)cc2)c1` (centres undefined), 55.4%; that for `COc1ccc(C(=O)NC2CC3CCCC(C2)N3CC(=O)Nc2ccccc2)cc1OC` (centres undefined), 30.3%.
`COc1ccc(CN2C3CCCC2CC(NC(=O)c2cc(OC)c(OC)c(OC)c2)C3)cc1` (centres undefined): the inhibition turned out to be 56.8%.
To `COc1cccc(C(=O)NC2CC3CCCC(C2)N3CC(=O)Nc2ccc(C)cc2)c1` (centres undefined) belongs 3.25%; to `COc1ccc(NC(=O)CN2C3CCCC2CC(NC(=O)c2ccc(OC)cc2)C3)cc1` (centres undefined), 4.54%; to `COc1ccccc1NC(=O)CN1C2CCCC1CC(NC(=O)c1cc(OC)c(OC)c(OC)c1)C2` (centres undefined), 98.2%.
Consider `COc1ccc(NC(=O)CN2C3CCCC2CC(NC(=O)c2cc(OC)cc(OC)c2)C3)cc1` (centres undefined), for which the inhibition is -0.62%.
The result for `O=C(CN1C2CCCC1CC(NC(=O)c1ccc3c(c1)OCO3)C2)Nc1ccc(F)cc1` (centres undefined) reads -2.79%; that for `COc1ccc(NC(=O)CN2C3CCCC2CC(NC(=O)c2ccc4c(c2)OCO4)C3)cc1` (centres undefined), 4.54%; that for `COc1cc(C(=O)NC2CC3CCCC(C2)N3CC(=O)Nc2ccccc2Cl)cc(OC)c1OC` (centres undefined), 100% and 99.1%.
Turning to `COc1cc(C(=O)NC2CC3CCCC(C2)N3CC(=O)Nc2ccc(C)cc2)cc(OC)c1OC` (centres undefined), the inhibition amounted to 77.6%.
The result for `COc1ccc(C(=O)NC2CC3CCCC(C2)N3CC(=O)Nc2ccc(C)cc2)cc1` (centres undefined) reads 6.15%; that for `O=C(CN1C2CCCC1CC(NC(=O)c1ccc3c(c1)OCO3)C2)Nc1ccccc1` (centres undefined), 5.06%.

A word on the inhibition: it is the relative decrease from the control value, in per cent.
